About 6,000 (1.7%) of roughly 360,000 compounds were called active. Inconclusive results (about 8%) are left out. The entries come from a sample that favours actives as a whole. Values without a mark were called inactive. Calls come from the whole dose curve; as a rule, active = well fitted cell-killing curve with a large enough effect; inconclusive = small, poorly fitted or top-dose-only effect, or effect the other way; inactive = flat fitted curve, though single readings scatter.
experiment: qHTS for induction of synthetic lethality in tumor cells producing 2HG: qHTS for the HT-1080-NT fibrosarcoma cell line; settings: HT-1080-NT fibrosarcoma viability, CellTiter-Glo ATP luminescence, 48 h; series mostly up to 46.1 µM; activity, negative = less viability: at the top concentration;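 note: NT is the 2HG producing partner of a matched IDH1 knockdown line; nearly all actives have a fitted effect of over 55% in size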;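 for activity, negative = less viability: 0% = DMSO-treated cells and -100% = media-only wells without cells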
Outline: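 Compounds were tested in concentration-response format on HT-1080-NT cells for 48 hours at 37 degrees C. Cell viability came from CellTiter-Glo luminescence; curves were classified by r2, response magnitude and activity.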
Potency is the fitted concentration of half-maximal effect.

SMILES	Potency	activity, negative = less viability
Oc1ccc(-c2nc3ccccc3nc2-c2ccc(O)cc2O)c(O)c1		-11.5%
CN(C)c1cccc(NC(=O)c2ccc(-c3ccc(F)c(F)c3)c3ccoc23)c1		7.38%
CCc1ccccc1OCC(=O)Nc1nnc(C2CC2)s1		6.09%
CC(C)(C)Nc1nc(-c2ccccn2)nc2ccccc12		-14.3%
CCCCN(CCCC)CCC(O)c1cc2c(Cl)cc(Cl)cc2c2cc(C(F)(F)F)ccc12 (centres undefined)	14.6 µM (active)	
Fc1cccc(Cc2c(-c3cccc(Cl)c3)nc3ccc(Br)cn23)c1		-23.5%
COCCNC(=O)c1cc2c(Br)ccc(Br)c2nc1N		-6.43%
CCOC(=O)N1CCN(C(=O)C2CCN(S(=O)(=O)c3cc(Cl)ccc3OCC)CC2)CC1		0%
CC1(C)CC(=O)C=C(c2ccc(COC(=O)c3cc(F)cc(F)c3)cc2)C1=O		-18.3%
CC1(C(=O)Nc2cccc3cccnc23)CCN1C(=O)CCC1CCCC1 (centres undefined)		-2.99%
Cc1ccc2nc(/C(C#N)=C\c3ccc(OC(=O)c4cccs4)cc3)[nH]c2c1	7.94 µM (active)	
N#Cc1ccc(C(=O)Nc2nc(-c3cccs3)c(C(=O)C(F)(F)F)s2)cc1	2.91 µM (active)	
Cc1cccc(NC(=O)CSc2nc3[nH]ncc3c(=O)[nH]2)c1		2.75%
CCOC(=O)/C(=N\Nc1ccccc1Cl)N(C)C1CCS(=O)(=O)C1 (centres undefined)		7.09%
COC(=O)c1ccc2nc(-c3cccc(Br)c3)c(Cc3ccccc3C(F)(F)F)n2c1		18.3%
CCN1C(=O)[C@@H]2[C@@H]3CN(S(=O)(=O)c4ccccc4C)[C@@H](c4ccc(Cl)cc4)[C@@H]3C(=O)C[C@@H]2C1=O		0.249%
O=C1CC[C@@H](C(=O)N2CSC[C@@H]2C(=O)Nc2ccc(C(F)(F)F)cc2)N1		-0.302%
Oc1ccc(/C=N/N(Cc2ccccc2)c2ccccc2)cc1	20.6 µM (active)	
COc1cc2nc(N3CCCN(C)CC3)nc(NC(C)C)c2cc1OC		-15.7%
CN(/N=C/c1ccccc1)C(=S)c1ccccc1		-15.8%
CN(C)c1nc(=Nc2cccc(Cl)c2)ss1		0.234%
O=C(NCc1ccccn1)[C@@H]1CCCN1C(=O)[C@@H]1CCCN1C(=O)c1ccccc1		19.3%
CCN(Cc1ccncc1)C(=S)Nc1ccccc1C		13.2%
O=C(O)C(=Cc1ccc([N+](=O)[O-])cc1)CCc1ccccc1		-1.78%
Cc1ccc(-c2ccc(CN3C(C)C(=O)N(Cc4cn(CCC5OCCCO5)nn4)CCS3(=O)=O)cc2)cc1 (centres undefined)		-19.9%

SMILES	Potency	activity, negative = less viability
CC1=C(C(=O)N2CCOCC2)CC(CC(=O)NCC2CCCCC2)C(=O)N1Cc1ccc(F)cc1 (centres undefined)		1.38%
Cc1nc(/N=C(\N)NC(=O)NC2CCCCC2)nc2ccccc12	23.1 µM (active)	
O=C1/C(=C\c2cccnc2)CN(Cc2ccccc2)C/C1=C\c1cccnc1	1.3 µM (active)	
CC(=O)Nc1ccc(CNc2nc(NCCN(C)C)nc3cc(-c4ccccc4)sc23)cc1	11.6 µM (active)	
CC(C)(C)CC(=O)Nc1nc(C(N)Cc2ccc(C(F)(F)F)cc2)cs1 (centres undefined)	16.4 µM (active)	
COc1ccc(S(=O)(=O)N2CCCCCC2)cc1NC(=O)Cc1ccc(OC)c(OC)c1		-1.11%
CC(=O)Nc1ccc(NC(=O)COC(=O)c2ccccc2C(=O)c2ccccc2)cc1		-6.07%
Cc1cn([C@H]2C[C@H](O)[C@@H](/C=C/C(=O)NCCCc3ccccc3)O2)c(=O)[nH]c1=O		-2.92%
Cc1cccc(C)c1NC(=O)CN1CCN(c2ccc(F)cc2)CC1		-0.589%
Cc1ccc(Nc2nc(-c3ccc(O)cc3O)cs2)nc1	1.64 µM (active)	
CSc1ccc(CN2CCC2(C)C(=O)NCc2ccccc2Br)cc1 (centres undefined)		-24.6%
O=C1C(=O)N(CC2COc3ccccc3O2)c2ccccc21 (centres undefined)		-5.04%
CC(NC(=O)c1ccccc1F)c1cccc2ccccc12 (centres undefined)		-0.858%
Cc1ccc(N/N=C2\COC(C)(C)CC2=O)cc1		-1.11%
O=C(NC1=CC(=O)c2ccccc2C1=O)c1ccccc1	7.31 µM (active)	
COc1cccc(CN(C)CC(=O)Nc2ccccc2C(=O)Nc2ccccc2)c1		-2.36%
Cc1cccc(C(=O)Nc2nnc(S(=O)(=O)N3CCCCCC3)s2)c1		0%
Cc1cc(C)c2c(c1)cc(C)c1nnc(SCC(=O)Nc3cc(C)on3)n12	6.31 µM (active)	
O=C(CSc1nc(Nc2ccccc2)nc(N2CCOCC2)n1)Nc1cc(Cl)ccc1O	16.4 µM (active)	
Cc1nc(C(F)(F)F)ccc1C(=O)N1CCC1(C)C(=O)NS(=O)(=O)c1ccc(F)cc1F (centres undefined)		23.6%
O=C(NCc1ccc(F)cc1)c1cc(C2CCCCN2C(=O)C2CCCCC2)on1 (centres undefined)		1.47%
Cc1ccc(-c2nc3ccc(Br)cn3c2Cc2ccccc2C(F)(F)F)cc1		-23.8%
COc1cccc(-c2cccc(NC(=O)C3CCN(C4CCC4)CC3)c2)c1		13.2%
FC(F)(F)Oc1ccccc1C(c1nnnn1C1CCCCC1)N1CCN(C/C=C/c2ccccc2)CC1 (centres undefined)		-25.6%
CCOCc1nnc(NC(=O)CSc2ccc(C)cc2)s1		14.3%

SMILES	Potency	activity, negative = less viability
O=C(c1cc(-c2ccc(O)cc2)on1)N1CCCc2ccccc21		9.42%
CCCCCCN1C[C@H](O)[C@@H](n2cc(C3CC3)nn2)C[C@@H]1c1ccc(Cl)cc1		-1.63%
Cn1c(=N)n(CC(O)c2cccs2)c2ccccc21 (centres undefined)		0.74%
CN1OC[C@@H]2CN(C(=O)c3cccc4ccccc34)[C@H](c3ccc(N4CCCCC4)cc3)C[C@@H]21		16.6%
COc1ccccc1-n1nnnc1SCC(=O)NC(=O)Cc1ccccc1		10.5%
O=C(NN=Cc1ccccc1O)NN=Cc1ccccc1O	8.2 µM (active)	
COc1ccc(OC)c(C(O)c2ncc(-c3cccc(C(F)(F)F)c3)[nH]2)c1 (centres undefined)		-8.49%
CCCCNC(=O)c1nc(C2CCN(S(=O)(=O)c3ccc(F)c(F)c3)CC2)oc1-c1cccc(C(F)(F)F)c1		20.6%
COc1ccc2nc(/N=C(\N)NC(=O)Nc3ccccc3)nc(C)c2c1		-18.5%
CN(Cc1ccccc1)C(=O)CCC1CCN(C(=O)c2ccco2)CC1		1.67%
Cc1ccc(C(=O)Nc2nc3ccc(Cl)cc3s2)o1		-1.78%
Cc1ccc(C(=O)N2CCCc3ccccc32)c(Cl)c1		-0.902%
CC1(C(=O)Nc2ccc3c(c2)OCCO3)CN(S(C)(=O)=O)CC(=O)N1Cc1cccc(F)c1 (centres undefined)		0.746%
CCOC(=O)[C@]12CCCC=C1N(Cc1ccc3c(c1)OCO3)C(=O)[C@H](CC(=O)N1CCN(C(=O)c3ccco3)CC1)C2		-1.49%
COC(=O)[C@]12CCCCC=C1N(Cc1ccco1)C(=O)[C@H](CC(=O)NCC1CCCCC1)C2		17.1%
COc1ccc(S(=O)(=O)N[C@@H]2C=C[C@@H](CC(=O)N3CCc4ccccc4C3)O[C@@H]2CO)cc1		5.92%
Cc1ccc2nc(-c3cccnc3)c(NC3CCCC3)n2c1		1.6%
COc1ccc(C(=O)N2CCCCC2c2cc(C(=O)Nc3ccc(F)c(Cl)c3)no2)cc1 (centres undefined)		-21.2%
COCc1[nH]nc2c1C(C1C=CCCC1)C(C#N)=C(N)O2 (centres undefined)	14.1 µM (active)	
COc1cc2nc(N3CCCN(C)CC3)nc(NC3CC3)c2cc1OC		-21.4%
COc1cccc(C(=O)Nc2ccc(N3CCCC3)cc2)c1	20.6 µM (active)	
CCCS(=O)(=O)NC(=O)C1(C)CCCN(C(=O)c2ccnc(Cl)c2)C1 (centres undefined)		22.2%
O=c1c2ccccc2ncn1/N=C/c1ccccc1		3.2%
COC(=O)c1ccc2nc(-c3ccccc3)c(Cc3ccc(OC)cc3C)n2c1		9.2%
CC1(C(=O)Nc2ccccc2Br)CCN1C(=O)CC1CC1 (centres undefined)		1.35%

SMILES	Potency	activity, negative = less viability
CC1=NN(c2ccc(Cl)c(C(=O)O)c2)C(=O)/C1=C/c1ccc(-c2ccccc2[N+](=O)[O-])o1		-13%
O=C1NC(c2cccc(Cl)c2)Nc2ccccc21 (centres undefined)	11.6 µM (active)	
CCn1c(/C=C/c2ccc([N+](=O)[O-])o2)nc2ccccc2c1=O	2.59 µM (active)	
Cn1c(NCc2cccnc2)nc2cc(-c3ccc(F)cc3)sc2c1=O		3.48%
COC(=O)c1ccc2nc(-c3ccc(F)cc3)c(Cc3ccc(C)cc3)n2c1		1.66%
CC(C)C[C@H]1CNC(=O)C(=O)N1C[C@@H]1CCCN1C[C@H](Cc1ccccc1)N1C[C@H](CC(C)C)N(CC2CCCCCC2)C(=O)C1=O		23%
CCc1nc2c(OCc3ccc(C(=O)OC)cc3)cccn2c1N(C)C(=O)C(C)C		20.3%
COc1ccc(C(=O)NCC[N+](C)(C)C)cc1		21.8%
O=C(Nc1ccc(S(=O)(=O)Nc2ccccn2)cc1)c1ccccc1		-0.939%
Cc1cc(NC(=O)CCC(=O)N(CC(=O)NC2CCCC2)c2ccc(F)cc2)no1		11.2%
CN(Cc1ccccc1)CC(O)COc1ccc(CNCc2cc3ccccc3s2)cc1 (centres undefined)	20.6 µM (active)	
CCS(=O)(=O)N1CCCC(C(=O)NCc2ccc(C)cc2)C1 (centres undefined)		9.86%
CCOC1=C2[C@@H](CN(S(=O)(=O)c3ccc(C)cc3)[C@H]2c2ccccc2F)[C@H]2C(=O)N(Cc3ccccc3)C(=O)[C@H]2C1		-0.579%
CCOC(=O)[C@]12CCCC=C1N(Cc1ccc(Cl)cc1Cl)C(=O)[C@H](CC(=O)N1CCCCC1)C2		14.2%
Cc1ccc(-n2c(SCC(=O)N/N=C/C=C/c3ccccc3[N+](=O)[O-])nc3ccccc3c2=O)cc1		4.46%
CC1(C(=O)NS(=O)(=O)c2ccccc2Cl)CCN1C(=O)c1cccc(F)c1 (centres undefined)		16.3%
Cn1c(=O)c2c(ncn2CCc2ccccc2)n(C)c1=O		10.3%
CCn1c(=S)[nH]c2sc3c(c2c1=O)CCCCC3		-29.9%
CCOC(=O)C(NC(C)=O)C(=O)Nc1ccc(OC)cc1 (centres undefined)		14.9%
C[C@H]1CN([C@@H](C)CO)C(=O)CCCn2cc(nn2)CO[C@@H]1CN(C)S(=O)(=O)c1cccs1		3.92%
CCCCCCN1CCN(C2CN(Cc3cn(CCCCCC)nn3)S(=O)(=O)C2)CC1 (centres undefined)		-28.1%
CN(C)CCCn1c(=O)n(Cc2ccccc2)c(=O)c2c3c(sc21)CCCCC3	16.4 µM (active)	
CCCCC[C@@H]1C=C(C(=O)OCC)[C@H](c2ccccc2)N1S(=O)(=O)c1ccc(C)cc1		-18.3%
Nc1nc2c(Br)ccc(Br)c2cc1C(=O)NCCc1ccccc1		0.0286%

Reference: PubChem BioAssay AID686970 (National Center for Advancing Translational Sciences (NCATS), 2013)
